# Measurements reported in PubChem BioAssay.
# Activity calls are given as the source filed them.
# Legend:
# Albumin (Bos taurus) = Albumin (Bos taurus) (UniProt P02769); assay: bovine serum albumin binders on microarray, profiling panel, artefact control for SMM control protein annotation, biochemical, small-molecule microarray, Alexa647 label, 635/667 nm fluorescence (AID 1118); details: BSA-A647 binding, fluorescence 635 nm, higher = more signal;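 also: score merges 667 nm emission intensity and signal-to-noise per printed compound spot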
# [1] = small-molecule microarray binders of probe aXIP, primary screen, biochemical, NeuroSMM set, 635/667 nm fluorescence (AID 1119); details: higher = more signal, called active from +8 up or from −8 down;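 also: probe is the protein aXip251-270 applied at 1 µg/mL to compound-printed slides; binding of probe to printed compounds measured as 667 nm fluorescence plus signal to noise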
# [2] = small-molecule binders of probe aNOTCH3, primary screen, biochemical, small-molecule microarray, 635/667 nm fluorescence (AID 1120); details: higher = more signal;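 also: probe is a biotin-tagged antibody raised against NOTCH3 rather than NOTCH3 protein; score merges spot fluorescence near 667 nm with spot signal to noise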
# [3] = small-molecule binders of probe aNOTCH2, primary screen, biochemical, small-molecule microarray, 635/667 nm fluorescence (AID 1121); details: higher = more signal;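 also: score merges feature fluorescence read at 667 nm with its signal to noise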
# [4] = biological target: Carbonic anhydrase 2 (Homo sapiens) (UniProt P00918); assay: CAII small-molecule binders, profiling panel, biochemical, small-molecule microarray, Alexa647-labelled CAII (AID 1122); details: CAII-A647 binding fluorescence, higher = more signal
# [5] = COS7 lysate on small-molecule microarray, probe aHis, 635 nm (AID 1123); details: COS7 cell lysate, fluorescence, higher = more signal;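 also: z-score combines 667nm fluorescence intensity with signal-to-noise per printed compound spot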
# [6] = compound binding in COS7 lysate, probe aLAP1, primary screen, cell lysate, small-molecule microarray (AID 1124); details: probe aLAP1, fluorescence, higher = more signal;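 also: lysate comes from COS7 cells expressing LAP1 and is applied at 0.3 µg/mL; score merges spot fluorescence near 667 nm with signal-to-noise over triplicate slides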
# Sam68 (KHDRBS1) = assay: Sam68 small-molecule binders, primary screen, biochemical, small-molecule microarray, 635 nm fluorescence (AID 1125); details: small-molecule microarray binding, higher = more signal;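 also: score merges 667 nm channel intensity with signal to noise over triplicate slides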
# [7] = tested on: Chordin-like protein 2 (CHRDL2); assay: CHRDL2 small-molecule binders, primary screen, biochemical, small-molecule microarray, 635 nm fluorescence (AID 1126); details: small-molecule microarray binding, fluorescence 635 nm; higher = more signal;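 also: printed compound slides probed with Chrdl2 protein at 4 µg/mL for 1 h at 4 C; score merges 667 nm emission intensity with signal to noise over three replicate slides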
# [8] = biological target: Concanavalin-A (Canavalia ensiformis) (UniProt P02866); assay: ConA small-molecule binders, primary screen, artefact control for SMM control protein annotation, biochemical, small-molecule microarray, Alexa647 label, 635 nm (AID 1127); details: ConA-A647 binding fluorescence, higher = more signal;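 also: z combines 667 nm emission intensity with signal-to-noise across three replicate slides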
# [9] = anti-His antibody binders, primary screen, artefact control for SMM control protein annotation, biochemical, small-molecule microarray, 635 nm fluorescence (AID 1128); details: anti-His Alexa647 antibody binding, higher = more signal;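 also: score merges feature fluorescence with signal-to-noise for each printed compound spot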
# [10] = tested on: Human papillomavirus type 1a E7 protein (residues 1-88); assay: HPV1a E7 small-molecule binders, primary screen, biochemical, small-molecule microarray, residues 1-88, 635 nm (AID 1129); details: small-molecule microarray binding, fluorescence 635 nm; higher = more signal
# [11] = biological target: Focal adhesion kinase 1 (Homo sapiens) (UniProt Q05397); assay: small-molecule microarray binders of FAK, primary screen, biochemical, 635/667 nm fluorescence, BSA, DTT (AID 1130); details: PTK2 binding, 635 nm fluorescence, higher = more signal;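 also: composite of spot emission at 667 nm and signal to noise over triplicate slides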
# [12] = tested on: Fibrinogen (Alexa647-labelled); assay: fibrinogen binders on compound microarrays, profiling panel, artefact control for SMM control-protein annotation, biochemical, small-molecule microarray, 635/667 nm fluorescence (AID 1131); details: fibrinogen-A647 binding fluorescence, higher = more signal;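 also: z-score merges 667 nm fluorescence with per-spot signal-to-noise over triplicate slides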
# [13] = biological target: Follistatin (Homo sapiens) (UniProt P19883); assay: follistatin binders on small-molecule microarrays, primary screen, biochemical, small-molecule microarray, 635/667 nm fluorescence (AID 1132); details: FST binding, 635 nm fluorescence, higher = more signal
# [14] = biological target: Fibroblast growth factor 2 (Homo sapiens) (UniProt P09038); assay: FGF2 binders on small-molecule microarrays, primary screen, biochemical, small-molecule microarray, 635/667 nm fluorescence (AID 1133); details: small-molecule microarray binding, FGF2, fluorescence 635/667; higher = more signal
# [15] = mitochondrial membrane potential change in A549 cells, profiling panel, cell-based, JC-1 fluorescence, basal, 24 h, 100 nL (AID 1138); details: higher = more signal;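 also: A549 lung adenocarcinoma cells under basal conditions with no added stimulus; test concentration not given here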
# Lefty1 = Lefty1 binders on small-molecule microarrays, primary screen, biochemical, small-molecule microarray, 635/667 nm fluorescence (AID 1139); details: small-molecule microarray binding, fluorescence 635/667; higher = more signal
# [16] = tested on: wheat germ agglutinin (Triticum aestivum), Alexa647-labelled; assay: wheat germ agglutinin binders on compound microarrays, profiling panel, artefact control for SMM control-protein annotation, biochemical, small-molecule microarray, 635/667 nm fluorescence (AID 1140); details: WGA-A647 binding, 635 nm fluorescence, higher = more signal;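 also: score merges 667 nm feature emission with signal to noise over triplicate slides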
# [17] = biological target: Luciferin 4-monooxygenase (Photinus pyralis) (UniProt P08659); assay: firefly luciferase enzyme inhibitors, primary screen, biochemical, luminescence, purified enzyme, 2006 set (AID 1141); details: SteadyGlo luminescence, 30 min, higher = more signal, called active from +8 up or from −8 down;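 also: cell-free assay with purified firefly luciferase at 100 ng per well in PBS; test concentration not given here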
# Sequence of Luciferin 4-monooxygenase (Photinus pyralis) (P08659 whole entry, looked up): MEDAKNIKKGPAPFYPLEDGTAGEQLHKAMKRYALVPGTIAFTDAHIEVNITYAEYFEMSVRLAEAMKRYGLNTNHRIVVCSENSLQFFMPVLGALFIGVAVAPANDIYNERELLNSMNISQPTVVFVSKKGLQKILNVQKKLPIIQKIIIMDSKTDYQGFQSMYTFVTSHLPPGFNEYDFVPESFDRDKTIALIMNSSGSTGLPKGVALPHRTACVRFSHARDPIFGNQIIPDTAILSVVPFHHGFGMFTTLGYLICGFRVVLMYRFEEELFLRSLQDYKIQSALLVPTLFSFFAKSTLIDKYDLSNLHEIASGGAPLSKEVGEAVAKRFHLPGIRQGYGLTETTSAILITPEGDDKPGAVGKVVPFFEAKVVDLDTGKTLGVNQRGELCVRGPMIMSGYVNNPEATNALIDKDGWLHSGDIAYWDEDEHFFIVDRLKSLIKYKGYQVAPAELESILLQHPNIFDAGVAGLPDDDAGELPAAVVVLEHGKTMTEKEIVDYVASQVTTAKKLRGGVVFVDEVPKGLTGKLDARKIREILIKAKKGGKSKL
# Sequence of Concanavalin-A (Canavalia ensiformis) (P02866 whole entry, looked up): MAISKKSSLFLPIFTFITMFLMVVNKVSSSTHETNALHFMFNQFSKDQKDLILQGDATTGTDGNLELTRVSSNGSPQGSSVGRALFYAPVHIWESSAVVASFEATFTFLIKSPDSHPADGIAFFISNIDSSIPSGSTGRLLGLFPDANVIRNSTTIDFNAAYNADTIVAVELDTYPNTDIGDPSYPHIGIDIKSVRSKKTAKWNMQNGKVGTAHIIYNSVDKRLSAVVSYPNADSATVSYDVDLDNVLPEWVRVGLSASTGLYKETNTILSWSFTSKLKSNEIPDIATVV
# Sequence of Follistatin (Homo sapiens) (P19883 whole entry, looked up): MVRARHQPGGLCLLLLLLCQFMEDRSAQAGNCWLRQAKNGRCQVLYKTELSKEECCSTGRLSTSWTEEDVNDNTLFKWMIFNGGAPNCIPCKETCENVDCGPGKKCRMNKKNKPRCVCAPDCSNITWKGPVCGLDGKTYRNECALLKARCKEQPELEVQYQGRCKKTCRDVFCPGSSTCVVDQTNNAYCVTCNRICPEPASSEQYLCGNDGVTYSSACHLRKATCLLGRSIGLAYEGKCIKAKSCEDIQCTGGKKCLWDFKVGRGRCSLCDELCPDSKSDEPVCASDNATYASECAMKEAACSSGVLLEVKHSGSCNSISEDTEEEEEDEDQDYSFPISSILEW
# Sequence of Fibroblast growth factor 2 (Homo sapiens) (P09038 whole entry, looked up): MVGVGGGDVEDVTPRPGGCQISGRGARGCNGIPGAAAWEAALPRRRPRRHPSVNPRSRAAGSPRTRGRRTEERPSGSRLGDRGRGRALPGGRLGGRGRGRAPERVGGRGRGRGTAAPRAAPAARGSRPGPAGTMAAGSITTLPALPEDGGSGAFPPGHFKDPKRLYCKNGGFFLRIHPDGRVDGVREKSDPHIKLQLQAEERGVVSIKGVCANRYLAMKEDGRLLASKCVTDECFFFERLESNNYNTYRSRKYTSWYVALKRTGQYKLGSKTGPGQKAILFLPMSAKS
# Sequence of Focal adhesion kinase 1 (Homo sapiens) (Q05397 whole entry, looked up): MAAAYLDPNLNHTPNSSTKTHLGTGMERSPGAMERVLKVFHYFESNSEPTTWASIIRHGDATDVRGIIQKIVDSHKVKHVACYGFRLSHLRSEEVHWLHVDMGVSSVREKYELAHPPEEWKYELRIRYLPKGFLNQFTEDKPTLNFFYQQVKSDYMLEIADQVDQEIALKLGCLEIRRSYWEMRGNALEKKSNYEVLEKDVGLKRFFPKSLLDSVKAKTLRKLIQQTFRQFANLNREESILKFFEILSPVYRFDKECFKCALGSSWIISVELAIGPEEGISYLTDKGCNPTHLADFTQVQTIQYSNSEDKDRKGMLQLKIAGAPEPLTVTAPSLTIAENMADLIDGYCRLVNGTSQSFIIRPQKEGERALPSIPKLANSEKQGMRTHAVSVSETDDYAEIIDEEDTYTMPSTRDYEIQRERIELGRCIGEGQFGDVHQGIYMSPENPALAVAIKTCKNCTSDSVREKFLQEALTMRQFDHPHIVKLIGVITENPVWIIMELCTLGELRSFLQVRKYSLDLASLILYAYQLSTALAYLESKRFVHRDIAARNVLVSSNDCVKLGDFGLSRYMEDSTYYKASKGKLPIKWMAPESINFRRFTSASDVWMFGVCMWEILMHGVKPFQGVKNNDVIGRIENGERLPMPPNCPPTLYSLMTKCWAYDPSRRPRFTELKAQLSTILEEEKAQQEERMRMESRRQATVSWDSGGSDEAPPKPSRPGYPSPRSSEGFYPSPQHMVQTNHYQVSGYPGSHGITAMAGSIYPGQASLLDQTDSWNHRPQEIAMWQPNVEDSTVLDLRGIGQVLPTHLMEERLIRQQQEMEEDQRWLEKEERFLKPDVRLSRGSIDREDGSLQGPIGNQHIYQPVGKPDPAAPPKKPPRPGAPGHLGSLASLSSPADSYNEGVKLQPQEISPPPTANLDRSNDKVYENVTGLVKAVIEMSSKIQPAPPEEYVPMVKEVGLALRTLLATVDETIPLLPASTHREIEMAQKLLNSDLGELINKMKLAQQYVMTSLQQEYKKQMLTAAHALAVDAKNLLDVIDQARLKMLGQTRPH
# Sequence of Albumin (Bos taurus) (P02769 whole entry, looked up): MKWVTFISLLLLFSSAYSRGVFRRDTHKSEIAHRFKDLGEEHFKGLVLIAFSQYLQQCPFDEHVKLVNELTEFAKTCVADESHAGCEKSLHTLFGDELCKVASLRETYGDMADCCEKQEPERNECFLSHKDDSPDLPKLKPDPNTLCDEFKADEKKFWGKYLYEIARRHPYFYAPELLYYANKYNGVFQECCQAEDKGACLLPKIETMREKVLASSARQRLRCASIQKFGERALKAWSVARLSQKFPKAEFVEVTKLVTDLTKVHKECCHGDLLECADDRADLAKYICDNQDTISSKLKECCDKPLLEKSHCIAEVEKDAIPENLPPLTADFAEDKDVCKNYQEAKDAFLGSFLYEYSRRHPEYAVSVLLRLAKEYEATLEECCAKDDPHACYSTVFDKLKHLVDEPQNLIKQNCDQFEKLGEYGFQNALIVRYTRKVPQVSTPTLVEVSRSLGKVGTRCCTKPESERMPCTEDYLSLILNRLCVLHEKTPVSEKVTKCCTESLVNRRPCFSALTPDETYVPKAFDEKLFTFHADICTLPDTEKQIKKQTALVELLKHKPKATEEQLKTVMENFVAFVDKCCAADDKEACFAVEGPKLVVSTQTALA
Compound,composite z-score (Albumin (Bos taurus)),composite Z-score [1],composite z-score [2],composite z-score [3],composite z-score [4],composite z-score [5],composite z-score [6],composite z-score (Sam68 (KHDRBS1)),composite z-score [7],composite z-score [8],composite z-score [9],composite z-score [10],composite z-score [11],composite z-score [12],composite z-score [13],composite z-score [14],z-score [15],composite z-score (Lefty1),composite z-score [16],z-score [17]
CC(C)CON=C1C[C@@H](O)[C@@H](O)[C@@H]2[C@@H]3C(=O)N(c4ccc(F)cc4F)C(=O)[C@@H]3CC[C@@H]12,0.238,-0.0578 (inactive),-0.095,-0.0896,0.0617,-0.146,0.135,0.693,0.243,0.72,0.663,0.105,0.156,0.699,0.585,0.508,-0.99,0.617,-0.0433,0.831 (inactive)
COC(=O)CC=C[C@@H](C)[C@@H](C=NOC(C)CN1CCCCc2nc(C)c(C)cc21)NS(=O)(=O)c1ccc(C)cc1 (stereo not given in full),-0.636,-0.292 (inactive),0.0949,-0.19,-0.277,-0.065,0.0618,0.0692,1.17,-0.135,0.0454,0.156,0.0646,-0.207,0.927,0.601,-0.297,0.417,0.0721,0.183 (inactive)
CCO[C@H](c1cc(OC)cc([N+](=O)[O-])c1OC)[C@H](C)[C@@H](OC)[C@H](C)C=CCC(=O)OC,0.825,0.179 (inactive),-0.0947,-0.0907,0.725,0.0657,-0.0242,0.724,-0.0602,0.666,-0.406,0.257,0.115,0.949,0.0822,0.183,0.163,-0.125,0.298,0.114 (inactive)
CCOC(=O)CCN1C(=O)[C@H]2[C@H]3[C@H](O)[C@H](O)CC(=NNC(=O)OCc4ccccc4)[C@H]3CC[C@H]2C1=O,-0.914,0.734 (inactive),0.232,-0.0309,-0.67,-1.26,-0.0688,-1.01,1.4,-0.636,-0.954,-0.746,-0.355,-0.714,0.44,0.386,-0.674,0.742,-0.547,0.292 (inactive)
COc1ccc(COC(=O)NN=C2C[C@@H](O)[C@@H](O)[C@@H]3[C@@H]4C(=O)N(Cc5ccc6c(c5)OCO6)C(=O)[C@@H]4CC[C@H]23)cc1,0.252,0.0467 (inactive),0.0534,-0.0523,-0.32,0.352,-0.257,-0.319,-0.486,-1.15,-0.0397,-0.474,-0.126,-0.261,-1.12,-1.21,0.419,-1.06,0.801,0.506 (inactive)
CC(C)(C)N1C(=O)[C@H]2[C@H]3[C@H](O)[C@H](O)CC(=NOC[C@@H](O)COCc4ccco4)[C@H]3CC[C@H]2C1=O,0.383,-0.0443 (inactive),-0.128,-0.117,0.282,0.327,0.72,0.396,0.479,0.315,0.606,0.237,-0.136,0.0824,-0.22,0.249,0.0624,-0.0429,0.495,-0.011 (inactive)
C[C@@H]1CC[C@H]2C(=O)OC(Cc3ccccc3)CN2[C@H]1c1ccc(Br)cc1 (stereo not given in full),0.525,-0.014 (inactive),-0.0362,-0.198,0.186,0.712,0.509,0.64,0.257,0.494,0.227,0.238,-0.0103,0.853,0.329,0.867,1.57,0.789,0.339,-0.679 (inactive)
O=C(NCCC[N+]1=CC=NC1c1ccccc1)N1CCCc2nc(-c3ccc(Br)cc3)ccc21 (stereo not given),0.452,0.762 (inactive),-0.222,-0.119,-0.0214,-0.382,-0.264,0.152,0.421,0.605,0.862,-0.493,0.183,0.692,0.733,0.208,1.76,0.27,-0.471,0.395 (inactive)
CON=C[C@@H](OC)[C@H](C)C=CCC(=O)OC,-0.518,0.0575 (inactive),-0.0014,-0.201,-0.312,0.157,-0.195,-0.258,0.231,-0.105,1.66,0.158,-0.069,-1.5,0.0902,0.0231,-0.223,0.0713,-0.115,-0.982 (inactive)
C[C@@H]1C=CCC(=O)OC[C@H](C)C(=O)N[C@@H](Cc2ccccc2)C(=O)OC1,-0.568,0.398 (inactive),-0.133,-0.0995,-0.187,-0.355,0.552,-0.124,0.981,0.12,-0.044,-0.203,-0.0171,0.0608,0.927,0.589,-0.00638,0.432,0.0031,-0.0028 (inactive)
CCCNC(=O)OC[C@H]1O[C@H](CCON=C[C@@H](NS(=O)(=O)c2ccc(C)cc2)[C@H](C)C=CCC(=O)OC)C=C[C@@H]1Oc1ccc(OC)cc1,-0.413,-0.385 (inactive),0.0961,-0.0158,-0.437,-0.192,-0.0407,0.0713,0.16,-1.46,-0.114,0.136,0.459,0.0865,-0.0546,-0.102,0.188,0.0275,0.391,-0.21 (inactive)
